Consider 39 molecules from PubChem BioAssay (EPA / NIEHS).

Results filed as inconclusive are left out. Activity calls are given as the source filed them. How the source made its calls: active means hit-call score of the fitted dose curve at least 0.9, where 1 is the maximum; inconclusive means response in the unintended direction; inactive means score below 0.9.

The AC50 is the concentration giving half of the maximal activity seen.

Sequence of Androgen receptor (Homo sapiens) (P10275 whole entry, looked up, the tested form may be a part): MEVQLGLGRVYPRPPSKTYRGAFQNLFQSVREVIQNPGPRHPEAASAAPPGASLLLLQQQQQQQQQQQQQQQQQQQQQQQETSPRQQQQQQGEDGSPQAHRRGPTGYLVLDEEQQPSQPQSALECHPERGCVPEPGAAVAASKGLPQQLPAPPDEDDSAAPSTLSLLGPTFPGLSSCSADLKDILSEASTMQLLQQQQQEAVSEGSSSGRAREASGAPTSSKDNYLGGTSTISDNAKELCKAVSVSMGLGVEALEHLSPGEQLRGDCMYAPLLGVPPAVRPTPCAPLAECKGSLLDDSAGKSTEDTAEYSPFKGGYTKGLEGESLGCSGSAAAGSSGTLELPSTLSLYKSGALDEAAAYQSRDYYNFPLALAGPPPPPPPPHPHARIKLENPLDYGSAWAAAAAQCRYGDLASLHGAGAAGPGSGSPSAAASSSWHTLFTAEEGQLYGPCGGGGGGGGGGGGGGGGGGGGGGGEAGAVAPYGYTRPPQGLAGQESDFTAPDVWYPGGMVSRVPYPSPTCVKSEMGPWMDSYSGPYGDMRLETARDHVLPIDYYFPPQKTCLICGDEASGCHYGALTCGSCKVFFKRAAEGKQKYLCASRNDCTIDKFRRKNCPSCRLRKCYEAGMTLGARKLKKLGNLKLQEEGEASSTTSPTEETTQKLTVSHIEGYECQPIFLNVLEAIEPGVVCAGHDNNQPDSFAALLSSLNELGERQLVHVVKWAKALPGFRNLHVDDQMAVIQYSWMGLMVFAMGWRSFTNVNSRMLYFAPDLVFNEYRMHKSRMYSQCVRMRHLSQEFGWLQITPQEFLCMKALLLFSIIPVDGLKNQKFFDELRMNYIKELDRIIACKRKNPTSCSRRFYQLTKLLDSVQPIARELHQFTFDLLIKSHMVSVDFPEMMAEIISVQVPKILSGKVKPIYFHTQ

The target of this test is Androgen receptor (Homo sapiens) (UniProt P10275). The experiment in a line: ATG_AR_TRANS: Attagene TRANS-FACTORIAL HepG2 Assay for human Androgen Receptor (AR) (AID 2282973). As to conditions: HepG2 Attagene TRANS-FACTORIAL AR reporter transcription. An outline of the steps:
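Readout is reporter transcript abundance, quantified by fluorescent RT-PCR products separated on capillary electrophoresis. Human HepG2 liver cells carried transiently transfected NR-Gal4 chimera plus GAL4-UAS reporter constructs and were dosed for 24 h; activity scored upward versus DMSO.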
As to `CC(C)CCOCc1ccccc1`, the call was inactive.
Same read-out and setting: in the case of `CC1CCC(C(=O)O)CC1` (centres undefined) it was “inactive”; in that of `CCOC(=O)[C@@H](C)Oc1ccc(Oc2nc3ccc(Cl)cc3o2)cc1`, “inactive”; in that of `O=S(=O)(c1ccc(OCc2ccccc2)cc1)c1ccccc1O`, “inactive”.
Same read-out and setting: the value for `COCc1c(C(C)C)nc(C(C)C)c(/C=C/[C@@H](O)C[C@@H](O)CC(=O)O)c1-c1ccc(F)cc1` was “inactive”; that for `O=C(CC(=O)C(F)(F)C(F)(F)C(F)(F)F)c1cccs1` was “inactive”; that for `CC(=O)OC1CCCCC1C(C)(C)C` (centres undefined) was “inactive”.
Same read-out and setting: in the case of `O=C(Cl)C(F)(F)C(F)(F)C(F)(F)C(F)(F)C(F)(F)C(F)(F)F` it was “inactive”.
With `CC1CCC(C(C)C)C(O)C1` (centres undefined), the call was inactive.
Still for that read-out and setting: in the case of `CCCCCCCCCCCCCCCCCC[N+](C)(C)Cc1ccccc1` it was “inactive”; in that of `CC1(C)[C@H](C=C(Cl)Cl)[C@H]1C(=O)OCc1cccc(Oc2ccccc2)c1`, “inactive”.
Same read-out and setting: the value for `FC(F)(F)C1(F)C(F)(F)C(F)(F)C(F)(F)C(F)(C(F)(F)F)C1(F)F` (centres undefined) was “inactive”.
Still for that read-out and setting: the value for `O=C(NO)c1ccccc1` was “inactive”.
Turning to `CC(Oc1cc(Cl)ccc1Cl)C(=O)O` (centres undefined), the molecule was called inactive.
Turning to `ON(Cc1ccccc1)Cc1ccccc1`, the outcome was inactive.
Regarding `NCC1CCCC(CN)C1` (centres undefined), the molecule was classed as inactive.
For the molecule `O=C1CCCCC1`, the molecule was classed as inactive.
Turning to `C=COC(=O)C(C)(C)CCCCCC`, the molecule was called inactive.
With `CC(=O)c1ccc[nH]1`, the molecule was classed as inactive.
On the same count and under the same terms, in the case of `CCCCCCCCCCC` it was “inactive”; in that of `Cn1cccc1`, “inactive”.
Take `CC=CCO`: the call was inactive.
On the same count and under the same terms, in the case of `Clc1ccc2c(Cl)ccnc2c1` it was “inactive”.
Consider `CCCCCCCCCCCCCCCCCC[N+](C)(C)C`, for which the AC50 is 14.5 µM (active).
Take `COc1ccccc1OCC(O)CO` (centres undefined): the molecule was called inactive.
On the same count and under the same terms, the value for `CCC1(C)C(=O)N(Cl)C(=O)N1Cl` (centres undefined) was “inactive”; that for `CC(C)(C)c1ccc(OC2CCCCC2O)cc1` (centres undefined) was “inactive”.
The same measure, in the same setting: the value for `Nc1c(Cl)cc(Cl)cc1[N+](=O)[O-]` was “inactive”; that for `NC(=O)C(F)(F)C(F)(F)C(F)(F)F` was “inactive”.
Still for that read-out and setting: in the case of `O=C(C=C(O)C(F)(F)F)C(F)(F)F` it was “inactive”.
`C=CCOCC(O)CCl` (centres undefined): the call was inactive.
On the same count and under the same terms, the value for `O=C(Cl)C(F)(F)C(F)(F)C(F)(F)C(F)(F)C(F)(F)C(F)(F)C(F)(F)F` was “inactive”; that for `CN(C)c1ccc(C(c2ccccc2)c2ccc(N(C)C)cc2)cc1` was “inactive”.
On the same count and under the same terms, the value for `FC(F)(F)N1C(F)(F)C(F)(F)OC(F)(F)C1(F)F` was “inactive”.
The same measure, in the same setting: the value for `CCCCCCOc1ccc(O)cc1` was “inactive”; that for `C=CC/C=C/C/C=C/C/C=C/C` was “inactive”; that for `CC(=O)c1ccc(S(=O)(=O)NC(=O)NC2CCCCC2)cc1` was “inactive”.
In the case of `FC(F)(F)C(F)(F)C(F)(F)N(C(F)(F)C(F)(F)C(F)(F)F)C(F)(F)C(F)(F)C(F)(F)F`, the call was inactive.
The same measure, in the same setting: in the case of `CCC(C)(C)C1CCC(=O)CC1` it was “inactive”.
